Assay outcomes (PubChem BioAssay)
MBNL1 CUG block = inhibitors of human MBNL1 binding to CUG repeat RNA; Potency, µM (highest dose often 57.5 µM), hits mostly inhibitors; actives 0.036% (n = 280,000); Q9NR56; TR-FRET MBNL1-His/biotin-(CUG)12 binding, 665/545 ratio; active means well fitted inhibition curve with a large enough effect in the signal ratio, with a control signal flat, not every such curve was filed as active; inconclusive means small, poorly fitted or top-dose-only effect, or effect the other way, or a change in a side signal; inactive means no such curve, though single readings can be large or run the other way; the % refers to the signal ratio
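TR-FRET between His-tagged MBNL1 and biotin-(CUG)12 RNA, detected with Tb anti-His antibody (0.055 ng/ul) and streptavidin-XL665 (5 nM), 60 min at room temperature. Compounds titrated 92 nM to 58 uM; 665/545 nm ratio normalized to buffer and complex controls.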
CtBP-E1A blk = inhibitors of CtBP/E1A interaction; AlphaScreen GST-E1A/His-CtBP binding, 1536-well; hits give low values; activity change, % (concentration not given with the values); actives 0.49% (n = 340,000); AID 651724
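Steps: dispense buffer (Tris pH 8.0, NaCl 300 mM, TCEP 1 mM, BSA, Tween 20); add 5X protein mix (GST-E1A, His-CtBP, 125 nM each); pin 23 nL compound; 2 h at 37 °C, dark; add 5X beads (50 ug/mL); 1 h; read.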
Six1-Eya2 inh = Six1/Eya2 interaction inhibition | actives 0.56% (n = 360,000) | Q15475+O00167 | activity change, % (no concentration beside the values) | AID 651725 | AlphaScreen GST-Six1/His-Eya2 binding, biochemical; hits give low values
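Homogeneous AlphaScreen proximity assay pairing GST-Six1 with His-tagged Eya2 (added as 5X mix: 250 nM and 500 nM) in 50 mM Tris pH 8.0, 300 mM NaCl, 1 mM TCEP. Glutathione donor and nickel acceptor beads; 1 h, 37 °C, dark.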
PKM2 activator = increases activity of human pyruvate kinase M2; P14618; purified PKM2, Kinase-Glo ATP luminescence, activation; response scale: 0% is enzyme alone, no compound; Potency, µM (highest dose often 57.5 µM), hits mostly activators; actives 0.34% (n = 260,000); AID 1631; active means well fitted activation curve with a large enough effect; inconclusive means small, poorly fitted or top-dose-only effect; inactive means no such curve, though single readings can be large or run the other way; further: nearly all actives have a fitted effect of over 55% in size
Target sequence (P14618 whole entry, looked up): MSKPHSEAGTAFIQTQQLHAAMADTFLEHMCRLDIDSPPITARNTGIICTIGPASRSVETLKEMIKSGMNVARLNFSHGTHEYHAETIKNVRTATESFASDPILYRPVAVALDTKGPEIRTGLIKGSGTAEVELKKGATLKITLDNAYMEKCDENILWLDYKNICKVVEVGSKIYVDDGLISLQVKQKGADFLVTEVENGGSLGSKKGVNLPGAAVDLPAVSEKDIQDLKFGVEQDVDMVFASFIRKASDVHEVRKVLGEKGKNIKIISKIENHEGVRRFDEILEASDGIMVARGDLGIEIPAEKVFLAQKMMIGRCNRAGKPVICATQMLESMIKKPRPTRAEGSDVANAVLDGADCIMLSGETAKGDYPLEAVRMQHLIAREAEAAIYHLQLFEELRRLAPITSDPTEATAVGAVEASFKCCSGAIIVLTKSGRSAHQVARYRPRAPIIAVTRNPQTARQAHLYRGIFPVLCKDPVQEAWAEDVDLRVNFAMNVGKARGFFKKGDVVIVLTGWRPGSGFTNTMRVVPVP
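Kinase-Glo luminescence reports ATP generated from ADP (0.1 mM) and PEP (0.5 mM) by purified hPK-M2 after 1 h at room temperature, pH 7.2 imidazole buffer; intermediate enzyme activity allows detecting inhibitors and activators.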
Hits are given with their value; – = inactive; ? = inconclusive; · = no result given; [ ] = another dose, or the depositor's remark. Shown are actives, neighbours in structure and some others; about 0.93% of the full set was active somewhere. Unless noted, no stated cut-off is given here; in the data, active means activity change below about -65%; inconclusive means mostly about -30% to -63%; inactive means weaker than that.

SMILES | MBNL1 CUG block | CtBP-E1A blk | Six1-Eya2 inh | PKM2 activator
COC(=O)C1=C(C(=O)OC)[C@@H]2Nc3ccccc3[C@@]23C[C@@H](C(=O)OC)N(S(=O)(=O)c2c(C)noc2C)C3=N1 | · | · | · | –[11.5 µM]
COc1ccc(N(CC(=O)Nc2cccc(C)c2C)S(=O)(=O)c2c(C)[nH]c(=O)[nH]c2=O)cc1 | – | – | – | –
CCOC(=O)c1c(C)[nH]c(C)c1C(=O)COc1ncnc2cc([N+](=O)[O-])ccc12 | ? | -70 | -76 | –
COC(=O)c1c(C)[nH]c(C(=O)OC(C)C(=O)NC2CCCCC2C)c1C (configuration not stated) | · | – | – | ·
N#Cc1c(N)n(CCNC(=O)c2cccs2)c2nc3ccccc3nc12 | ? | ? | ? | –
COc1cccc(/C=N/NC(=S)Nc2cccc(C(=O)O)c2)c1O | – | -90.7 | -92.1 | –
O=C(CSc1nc2ccc(Cl)cc2[nH]1)c1ccc2c(c1)OCO2 | – | – | – | 7.9µM
Cc1cccc(N2CCN(C(C(=O)NCc3ccccc3)c3ccc(C(F)(F)F)cc3)CC2)c1C (configuration not stated) | · | – | – | ·
O=C(O)c1cccc2cccc(-c3c4ccc(=O)c(O)c-4oc4c(O)c(O)ccc34)c12 | · | – | -76 | ·
COC(=O)c1ccc(C(NC(=O)OCc2ccccc2)/C(F)=C/[C@@H](C)C(=O)NC2CCCCC2)cc1 (some centres not stated) | · | · | · | –
COc1ccc(/C=N/Nc2nc(-c3ccc(C)cc3)c(NC(C)=O)s2)cc1 | – | – | – | ?
CCCCCCc1nc2nc(Cl)c(Cl)nc2[nH]1 | · | – | – | ·
Cc1c(NC(=S)N/N=C/c2cc([N+](=O)[O-])ccc2O)c(=O)n(-c2ccccc2)n1C | · | · | -88.2 | –
COC(=O)/C(=C\c1ccc([N+](=O)[O-])cc1)NC(=O)c1ccccc1 | · | -91 | – | ·
O=C(CSc1ccc(-c2ccccn2)nn1)Nc1nccs1 | – | ? | ? | –
CN(C)c1cccc2c1C(=O)c1ccccc1C2=O | ? | -85 | -86 | –
COc1cccc(N=Nc2ccc3cccnc3c2O)c1 | – | · | -91.1 | ·
O=C(COc1cccc2cccnc12)Nc1ccccc1 | · | – | – | –
CCOC(=O)Cc1nnc(NC(=O)C(CC)Sc2nnc3c4ccccc4n(C)c3n2)s1 (configuration not stated) | – | -71.0 | ? | –
CCCC/C=C/C(NC(=O)c1cccs1)c1ccccc1 (configuration not stated) | · | · | · | –
N#C/C(=C/c1ccc(N2CCCCCC2)o1)c1cccc(F)c1 | – | – | – | ?
Cn1nc(C(=O)Nc2nc(-c3ccccn3)cs2)c2ccccc2c1=O | · | -91 | -91 | ·
O=C1OC(c2ccccc2)=C/C1=C\N1CCOCC1 | – | – | – | –
O=c1[nH]cnc2c1sc1nc3c(c(-c4ccc(Cl)cc4)c12)CCC3 | – | -71 | ? | –
CC(=O)Nc1ccc(C(=O)N/N=C/c2cc(Br)cc(Br)c2O)cc1 | – | ? | -65 | –
SMILES | MBNL1 CUG block | CtBP-E1A blk | Six1-Eya2 inh | PKM2 activator
COC(=O)c1ccc2nc(-c3ccc(OC)c(OC)c3)c(Cc3cccc(F)c3)n2c1 | · | – | – | ·
COc1ccc(CC(N)c2csc(Nc3ccccn3)n2)cc1 (configuration not stated) | · | -92 | -88 | ·
NC(=S)N/N=C/c1cccc(O)c1O | – | -93 | -80 | –
COc1ccc(/C(=N/Nc2ncnc3ccccc23)C(=O)O)cc1 | – | -69 | -77 | –
CCc1nc2c(OCC(=O)c3ccc(Cl)cc3Cl)cccn2c1N(C=O)Cc1ccccc1 | · | – | – | ·
COc1cc(N2CCCC2)c(OC)cc1/C=C(/C#N)c1cccc(F)c1 | – | ? | -72 | –
O=C(O)c1ccc(N2C(=O)/C(=C/C=C/c3ccccc3)SC2=S)cc1 | – | – | – | –
O=C1c2oc3ccccc3c(=O)c2C(c2cccc(Br)c2)N1Cc1ccco1 (configuration not stated) | – | – | – | 20µM
O=C(Cn1ccc(=O)[nH]c1=O)c1ccc([N+](=O)[O-])o1 | · | – | – | ·
Cc1nc(C)c(-c2csc(Nc3ccc(S(N)(=O)=O)cc3)n2)s1 | – | – | – | –
O=C1/C(=C/c2ccco2)SC(=S)N1c1cccnc1 | ? | – | -70.7 | –
CC(=O)/C(=N\Nc1ccccc1Cl)Sc1cccc2cccnc12 | · | -92 | -89 | –
O=c1[nH]c2ccccc2c2nc(-c3cccc(S(=O)(=O)N4CCCC4)c3)nn12 | – | -81 | -85 | –
O=C(O)c1cc(Br)ccn1 | – | – | ? | –
COc1cc(-c2cnc3c(NC=O)cc(-c4ccsc4)cn23)cc(OC)c1OC | · | ? | – | ·
CCc1nnc(NC(=O)CSc2nc(C)c3c(c2C#N)CCCC3)s1 | – | – | – | 10µM
O=c1c2ccccc2nnn1CSc1nnnn1-c1ccc(O)cc1 | – | · | – | 14µM
O=C(CSc1nnc(CNC(=O)c2ccc(F)cc2)o1)Nc1nccs1 | – | -87 | -88 | –
Cc1cnc(C)c(Nc2nc(C(N)c3ccccc3)cs2)n1 (configuration not stated) | · | -66 | ? | ·
Cc1ccc(NC(=O)/C(=C\c2ccc([N+](=O)[O-])cc2)NC(=O)c2ccccc2)cc1 | – | – | – | –
COc1cc(CN2CCNC(=O)C2CC(=O)N2CCCO2)cc(OC)c1 (configuration not stated) | ? | – | – | 14.1µM
CC1=C(C(=O)OCc2ccccc2)C(c2ccc(C3CCCCC3)cc2)NC(=O)N1CCCCCC(=O)O (configuration not stated) | · | · | · | –
CC1(OC(=O)C2CCCC2)C(=O)C=C2C=C(c3ccsc3)N(c3cccc(C#N)c3)C=C2C1=O (configuration not stated) | · | · | · | –[11.5 µM]
COc1ccc(CC(N)c2csc(Nc3cccc(OC)n3)n2)cc1 (configuration not stated) | · | – | – | ·
O=C(Nc1cccc(O)c1)c1cccc(S(=O)(=O)N2CCCC2)c1 | – | ? | -72 | –
SMILES | MBNL1 CUG block | CtBP-E1A blk | Six1-Eya2 inh | PKM2 activator
CSC1=NSC2=NC(=O)/C(=C/c3coc4ccccc4c3=O)C(=N)N12 | ? | – | – | –
CCC(=O)Nc1ccc2c(c1)OC[C@@H](C)N(Cc1cccc(F)c1)C[C@@H](C)[C@@H](OC)CN(C)C2=O | · | – | – | ·
O=C1C=CC(=O)N1CCNc1ncc(C(F)(F)F)cc1Cl | – | – | – | 17.8µM
COc1ccc(-c2nnc3c4ccccc4c(C)nn23)cc1S(=O)(=O)N1CCN(CCO)CC1 | – | -82 | -71 | ?
O=S(=O)(c1ccc(Cl)cc1)N1CCN(Cc2ccncc2)CC1 | – | – | – | –
COc1cc(/C=N/NC(=S)Nc2cccc(C(=O)O)c2)ccc1O | – | – | – | –
CC(c1nc2ccccc2n1Cc1ccccc1)n1c(-c2cnccn2)nc2ccccc21 (configuration not stated) | · | – | – | ·
COc1ccc2nc(NN=C(C)c3ccccn3)cc(C)c2c1 | · | ? | -89 | ·
COc1cccc(N=Nc2ccc(O)c3ncccc23)c1 | ? | -96.4 | -70.3 | –
O=C(CNC(=O)c1cccc(-n2cccc2)c1)Nc1ccccc1Br | · | – | ? | ·
